# High-throughput results from PubChem.
# This excerpt belongs to a sample that is enriched for hits.
# ALR H2O2 inh: human ALR oxidase inhibition via reduced H2O2 | purified ALR, DTT oxidation, H2O2 HRP-luminol luminescence | inhibition, % (concentration not given with the values) | hit rate 3.8% among 290,000;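 active means mean replicate inhibition above about 79%, with every replicate also reaching it, limit read from the data; inconclusive means only one of the two criteria met; inactive means mean below limit and not every replicate reaching it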
# Target sequence (P55789 whole entry, looked up): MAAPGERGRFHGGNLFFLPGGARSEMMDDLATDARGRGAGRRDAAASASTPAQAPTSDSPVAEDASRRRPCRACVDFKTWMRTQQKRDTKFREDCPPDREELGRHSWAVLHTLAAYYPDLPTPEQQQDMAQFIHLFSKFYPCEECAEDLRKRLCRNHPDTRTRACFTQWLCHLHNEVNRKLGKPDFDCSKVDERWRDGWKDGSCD
# ERp5 inh: ERp5 (human) disulfide isomerase inhibition | ERp5 insulin aggregation, absorbance 650 nm, 90 min | inhibition, % at 9.99 µM | hit rate 0.05% among 350,000 | AID 651711;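 active means mean replicate inhibition above about 25%, with every replicate also reaching it, limit read from the data, passing the limit was not always enough; inconclusive means only one of those two criteria met; inactive means neither criterion met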
# NRP1-CendR mod: NRP-1/CendR interaction modulation; FAM-RPARPAR peptide binding to NRP-1, fluorescence polarization; AID 602438; hit rate 0.85% among 360,000; inhibition, % at 25 µM; O14786;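 active means inhibition or corrected inhibition above about 18%, plus a signal ratio from 0.5 to 1.5, limit read from the data, passing the limit was not always enough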
# PglD DTNB: PglD (C. jejuni) enzyme inhibition | purified PglD enzyme, DTNB colorimetric CoA detection | inhibition, % at 12.5 µM | hit rate 0.098% among 360,000 | AID 602405; in the data active means inhibition above about 16%, passing the limit was not always enough; inconclusive means no clear call, values can overlap the other calls
# PDI turbidity: blocks human protein disulfide isomerase activity; P07237; PDI insulin aggregation turbidity, A650, 90 min; inhibition, % at 10 µM; hit rate 0.052% among 350,000; AID 588391;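 active means mean inhibition across replicates of 30% or more, whatever share of single replicates reach that level; inconclusive means mean inhibition below 30% while every single replicate reaches 30%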
# ARNT-TACC3 inh: ARNT/TACC3 interaction disruption; inhibition, % at 9.99 µM; hit rate 0.66% among 390,000; Q9Y6A5; AlphaScreen His-ARNT PAS-B/GST-TACC3 binding, luminescence; TACC3 fragment carries E629A point mutation; AID 623870;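 active means mean inhibition of replicates at least 50% and at least half of replicates each reaching 50%; inconclusive means half or more replicates reach 50% but mean below 50%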;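 further: 0% = complete ARNT plus TACC3 wells and 100% = ARNT alone without TACC3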
# * = called active by the depositor; ? = inconclusive; · = not tested or not shown.
SMILES,ALR H2O2 inh,ERp5 inh,NRP1-CendR mod,PglD DTNB,PDI turbidity,ARNT-TACC3 inh
COc1ccc(S(=O)(=O)Nc2cccc3c2O[C@H](CN(C)S(=O)(=O)c2cn(C)cn2)[C@@H](C)CN([C@H](C)CO)C3=O)cc1,-12.5,-6.0,26.1*,0.8,4.5,-2.6
OCc1ccc(-c2nn(Cc3ccccc3)c3ccccc23)o1,92.5*,0.1,-17.0,1.2,-4.2,·
C[C@H](CO)N1C[C@H](C)[C@H](CN(C)Cc2cccc(C(F)(F)F)c2)Oc2ncc(C#CCN(C)C)cc2C1=O,·,1.2,·,-4.7,·,-0.5
Cc1sc2nc(SCC(=O)N(CCO)CCO)n(C3CCCCC3)c(=O)c2c1C,-0.4,-1.3,24.1*,0.7,4.8,5.4
COc1cccc(NC(=O)Nc2ccc3c(c2)C(=O)N(C)[C@H]2CC[C@H](CC(=O)NCCc4ccccc4)O[C@H]2CO3)c1,·,-1.1,·,-4.1,·,21.5
Cc1nn2c(NCCCN(C)C)c3c(nc2c1-c1ccccc1)CCC3,87.8*,·,-14.5,·,-1.5,4.6
O=C(NCC1CCCCC1)c1cccc(-c2ccc(O)cc2)c1,82.5*,0.4,5.2,4.8,-1.1,4.9
O=S(=O)(c1cccc2nsnc12)N1CCN(Cc2ccccc2)CC1,-7.4,0.3,19.3*,0.4,-1.3,3.0
O=C1C=C(c2ccc(-c3ccccc3)c(F)c2)C[C@@H](c2ccc(Cl)cc2)C1,3.8,-2.4,4.4,-0.1,10.6,-5.5
O=C(C[n+]1ccccc1)N/N=C/c1cc(Br)ccc1O,18.4,2.6,-3.9,0.3,3.9,64.3*
CCC(=O)Nc1nnc(-c2ccco2)o1,·,-1.9,5.6,-2.1,-23.2,7.7
COC(=O)c1ccccc1NC(=O)c1ccc2c(c1)OCCO2,10.2,·,11.6,-0.8,-3.5,·
COc1ccc(C(=O)NCc2ccccc2)cc1S(=O)(=O)N1CCCc2ccccc21,7.2,-0.6,4.6,2.2,-0.1,·
O=[N+]([O-])c1ccc(CNc2cccc(Cl)c2)s1,-11.6,1.5,-5.6,-5.0,-5.7,3.3
Cc1ccsc1/C=N/N=C1\C(=O)Nc2ccccc21,-4.9,·,1.6,·,-4.7,1.3
O=C(CN1CCN(c2ccccc2)CC1)N1CCN(c2ccccc2)CC1,98.6*,5.3,1.3,-2.6,0.9,-1.0
COc1ccc(NCc2ccc([N+](=O)[O-])s2)cc1,98.8*,·,-2.5,·,-14.1,8.3
COc1cccc(/C=N/NC(=O)c2ccc([N+](=O)[O-])cc2Cl)c1O,17.9,·,-0.1,·,-3.1,58.7*
CCc1cc(C(=O)Nc2nc(-c3ccccn3)cs2)sc1C,-5.0,-7.0,-21.3,0.2,8.2,65.3*
CC1(NC(=O)CCc2ccccc2)CCN(CCCc2ccccc2)C1=O (stereo unspecified),-11.5,-12.5,5.8,4.0,-2.3,1.0
Cc1ccc(NC(=O)CSc2nccc(=O)[nH]2)c(S(=O)(=O)N2CCOCC2)c1,98.1*,·,16.9,0.8,-2.7,-5.5
COc1ccc(NC2CCCN(C(=O)c3ccc(OC)o3)C2)cc1 (stereo unspecified),98.7*,1.4,15.5,-2.3,2.1,3.1
Oc1ccc(-c2nc3ccccc3s2)c(O)c1,27.2,-5.5,4.2,·,-5.0,-21.6
Cc1cc(C)cc(Oc2ccc(N)cc2)c1,98.5*,·,0.1,·,0.9,-2.9
Cc1noc(C)c1NC(=O)Nc1ccc2c(c1)C(=O)N([C@H](C)CO)C[C@H](C)[C@H](CN(C)CC1CCCCC1)OCCCC[C@H](C)O2,·,5.1,·,1.7,·,-5.6
Cc1nccn1CC(=O)N/N=C/c1ccccc1O,12.9,-1.5,-6.1,·,0.9,73.5*
CCc1ccc(NC(=S)NC2CC3CCC(C2)N3Cc2ccco2)cc1 (stereo unspecified),20.7,·,-8.0,9.7,9.7,7.8
C[C@@H]1CCCCO[C@@H](CN(C)Cc2ccccc2)[C@@H](C)CN([C@H](C)CO)C(=O)c2cc(NC(=O)CCC(F)(F)F)ccc2O1,·,-0.3,·,2.3,·,-3.4
Cc1ccc(NC2CCCN(C(=O)CN3C(=O)CSC3=O)C2)cc1C (stereo unspecified),98.9*,3.0,0.5,-2.0,0.6,3.2
CC(=O)OCC1OC(OCc2cn(C[C@H]3CC[C@H](Cn4cc(COC5OC(COC(C)=O)C(OC(C)=O)C(OC(C)=O)C5OC(C)=O)nn4)O3)nn2)C(OC(C)=O)C(OC(C)=O)C1OC(C)=O (stereo partly specified),-2.0,-8.3,19.4*,3.3,4.4,8.3
